HIF act – HIF pathway transcriptional activation; U2OS HRE-luciferase reporter, luminescence; normalized: DMSO 0%, desferrioxamine 100%; activation, % at 7.5 µM (by protocol); 300,000 compounds, 0.32% hits; AID 1910;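 active = mean activation of at least 10% of the iron chelator positive control signal, with at least half of replicates also reaching 10%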
Statin myotox sup – suppressors of simvastatin-induced myotoxicity in C2C12 myotubes | ATP luminescence, 48 h; scaled: DMSO 0, geranylgeraniol control 100 | rescue of ATP level, % at 7.49 µM | 330,000 compounds, 0.78% hits | AID 602340;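 active = mean ATP rescue above about 67%, or every replicate alone reaching that limit, limit read from the data, passing the limit was not always enough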;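 note: myotubes were challenged with 10 µM simvastatin during compound exposure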
AI-2 QS mod – modulators of Vibrio harveyi AI-2 quorum sensing system | 300,000 compounds, 0.4% hits | activity change, % at 7.5 µM | AID 2094 | Vibrio harveyi JMH597 AI-2 luminescence/OD600 ratio, 9 h; hits give low values; strain lacks LuxN and CqsS sensors; 0 = neutral-control median; in the data active = activity change below about -75%, passing the limit was not always enough;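 note: luminescence divided by OD600 gain over 9 h not by final OD600 alone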
PGC1a acetyl inh – lowers PGC1a acetylation signal in U2OS cells. AlphaScreen anti-acetyl-lysine; with virally co-expressed GCN5 acetyltransferase. inhibition, % at 15.6 µM. 350,000 compounds, 0.17% hits;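 active = every replicate shows inhibition of at least 40%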;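 note: 0% = neutral control wells and 100% = positive control wells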
Rce1 inhib – yeast Ras-converting enzyme inhibition; Q03530; yeast membranes, quenched prenylated peptide cleavage fluorescence; calls only; 290,000 compounds, 0.27% hits; AID 2563;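 active = fall in fluorescence gain of 50% or more versus controls, with final raw signal at or below 3038400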;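 note: plate controls were neutral control wells for no effect and wells lacking membranes for full effect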
Target sequence (Q03530 whole entry, looked up): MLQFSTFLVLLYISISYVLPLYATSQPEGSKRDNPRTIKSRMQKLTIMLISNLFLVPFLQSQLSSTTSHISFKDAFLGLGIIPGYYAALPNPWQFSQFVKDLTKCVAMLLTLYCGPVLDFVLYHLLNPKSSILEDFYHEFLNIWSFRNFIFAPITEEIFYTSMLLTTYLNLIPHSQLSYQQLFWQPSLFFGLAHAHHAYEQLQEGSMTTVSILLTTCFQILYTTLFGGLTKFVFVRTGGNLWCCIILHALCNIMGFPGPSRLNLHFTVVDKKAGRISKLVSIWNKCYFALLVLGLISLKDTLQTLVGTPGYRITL
Starred values were filed as active, the others as inactive; ! = not active in a repeat. Rows were chosen to be rich in hits. Some 1.3% of all compounds tested hit in one or more screens of this group.

For O=c1[nH]c2ccc(NC(=S)Nc3ccc(Cl)cc3Cl)cc2[nH]1 the results were HIF act 0, Statin myotox sup 139*, AI-2 QS mod 20, PGC1a acetyl inh -1 and Rce1 inhib inactive.
COc1ccc(N=Cc2c(O)[nH]c3ccccc23)cc1 was read as HIF act 1, Statin myotox sup 16, AI-2 QS mod 2, PGC1a acetyl inh 1 and Rce1 inhib inactive.
`CC1(OC(=O)c2ccco2)C(=O)C=C2C=C(C3CC3)OC=C2C1=O` (configuration not stated) gave HIF act 0, Statin myotox sup 3, AI-2 QS mod 16, PGC1a acetyl inh 6 and Rce1 inhib inactive.
For Nc1ccc2c(c1)C(=O)c1ccccc1-2 the results were HIF act 0, Statin myotox sup 7, AI-2 QS mod 21, PGC1a acetyl inh -8 and Rce1 inhib inactive.
COc1ccc(OC)c(NC(=O)C2CCCNC2=O)c1 (configuration not stated) was read as HIF act 0, Statin myotox sup 3, AI-2 QS mod 21, PGC1a acetyl inh -10 and Rce1 inhib inactive.
`C[C@H]1CN([C@@H](C)CO)C(=O)Cc2cc(NC(=O)CCCCCC(=O)Nc3ccccc3N)ccc2O[C@H]1CN(C)Cc1ccc(-c2ccccc2)cc1` gave Statin myotox sup 142* and PGC1a acetyl inh -9.
Screening CCCCOc1ccc(C(=O)NCC(=O)OC2CCOC2=O)cc1 (configuration not stated) returned HIF act 305*, Statin myotox sup -3, AI-2 QS mod 11, PGC1a acetyl inh -3 and Rce1 inhib inactive.
For CCOc1ccc(C(=O)CCC(=O)NNC(=O)CCN2CCN(c3ccccc3)CC2)cc1 the results were Statin myotox sup 0.
Screening Cc1ccc2nc(N(CCN(C)C)C(=O)c3ccc4ccccc4c3)sc2c1 returned HIF act 2, Statin myotox sup -7, AI-2 QS mod 14, PGC1a acetyl inh 8 and Rce1 inhib active.
Screening O=C(C1CC1)N1C[C@@H]2N[C@H](C1)C2c1ccc(-c2cccc(F)c2)cc1 (some centres not stated) returned PGC1a acetyl inh -10.
Screening COc1cccc(-c2cnc3c(c2)C(=O)N([C@@H](C)CO)C[C@@H](C)[C@H](CN(C)CC2CCCC2)O3)c1 returned Statin myotox sup 1 and PGC1a acetyl inh -19.
For CC(/C=C\c1cccnc1)=C/C(=O)O the results were HIF act 0, Statin myotox sup 116*!, AI-2 QS mod 8, PGC1a acetyl inh -6 and Rce1 inhib inactive.
Cc1cc(C)n(C(=O)c2ccc(C)c(S(=O)(=O)N3CCCC3)c2)n1 was read as HIF act 0, Statin myotox sup 95*, AI-2 QS mod -1, PGC1a acetyl inh -1 and Rce1 inhib inactive.
Cc1ccc(C(CC(=O)O)C2CCOC(C)(C)C2)cc1 (configuration not stated) was read as HIF act 42*, Statin myotox sup -12, AI-2 QS mod 5, PGC1a acetyl inh 7 and Rce1 inhib inactive.
For Cc1c(C(=O)N(C)C)sc2nc(-c3ccccn3)[nH]c(=O)c12 the results were HIF act 0, AI-2 QS mod 21, PGC1a acetyl inh 12 and Rce1 inhib inactive.
Cc1oc(-c2ccc(Cl)cc2)nc1CS(=O)CC(=O)NCCN1CCCCCC1 (configuration not stated) was read as HIF act 109*, Statin myotox sup -2, AI-2 QS mod 8, PGC1a acetyl inh 2 and Rce1 inhib inactive.
Screening CCN1C(=O)CCCc2ccccc21 returned HIF act -1, Statin myotox sup 4, AI-2 QS mod 26, PGC1a acetyl inh 68* and Rce1 inhib inactive.
C[C@@H]1CCCCO[C@@H](CN(C)C(=O)Nc2cccc3ccccc23)[C@H](C)CN([C@@H](C)CO)C(=O)c2cc(NS(=O)(=O)c3ccc(Cl)cc3)ccc2O1 was read as Statin myotox sup 137* and PGC1a acetyl inh -10.
COc1cccc(/C=N/NC(=O)CNC(=O)c2ccc3c(c2)OCCO3)c1O was read as HIF act 1, AI-2 QS mod -1, PGC1a acetyl inh 3 and Rce1 inhib inactive.
Screening C[C@@H]1CN([C@H](C)CO)C(=O)Cc2cc(NC(=O)CCCCCC(=O)Nc3ccccc3N)ccc2O[C@H]1CN(C)Cc1ccc(Cl)c(Cl)c1 returned PGC1a acetyl inh 3.

Screening data (PubChem BioAssay)
